Compound activity: PubChem BioAssay, Sanford-Burnham Center for Chemical Genomics
This is one part of a sample in which hits are shown more often than they occur.
DUSP3 inh: inhibitors of human VHR1 phosphatase (DUSP3). P51452. recombinant VHR phosphatase, colorimetric substrate read-out. inhibition, % at 20 µM. 50,000 compounds, 0.7% hits. AID 1992; in the data active = inhibition above about 60%
Target sequence (P51452 whole entry, looked up): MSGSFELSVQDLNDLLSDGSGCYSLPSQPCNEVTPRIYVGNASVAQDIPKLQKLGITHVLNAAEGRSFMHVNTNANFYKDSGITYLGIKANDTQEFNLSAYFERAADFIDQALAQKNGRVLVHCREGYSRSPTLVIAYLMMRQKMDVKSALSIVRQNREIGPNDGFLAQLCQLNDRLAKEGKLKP
Starred values were filed as active, the others as inactive.

SMILES	DUSP3 inh
COc1cccc(NC(=O)C2(C)CC3c4ccccc4C2c2ccccc23)c1 (stereo unspecified)	-16
COc1cc(CN2CCN(Cc3cccc(F)c3)CC2)cc2c1OCO2	11
Fc1ccc(OCCOc2ncnc3ccccc23)cc1	-13
O=[N+]([O-])c1cc(F)c(N2CCOCC2)cc1Br	0
O=c1nc(/C=C/c2ccc(N3CCOCC3)cc2)cc(C(F)(F)F)[nH]1	0
CCOC(=O)c1ccc(NC(=O)CCN2C(=O)S/C(=C/c3ccc(OC)c(OC)c3)C2=O)cc1	-7
CCCOC(=O)c1ccc(NC(=O)CCC)cc1	111*
CCOC(=O)c1ccc(-c2ccc(/C=N/O)o2)cc1	10
Cc1cccc(NC(=O)c2c(NC(=O)C(C)(C)C)sc3c2CCCC3)c1	88*
N/C(Cc1cccc2ccccc12)=N\OC(=O)c1ccc(F)cc1	-16
O=C(Cc1ccc(-c2ccccc2)cc1)NNC(=O)c1ccccc1Cl	19
O=C1CC(S(=O)(=O)O)c2ccccc2/C1=N/O (stereo unspecified)	-11
NC(=O)c1c(N)sc2c1CCCCCC2	59
Cc1ccc(NC(=O)CC(C(=O)O)C2CCCO2)cc1 (stereo unspecified)	-25
COc1ccccc1NC(=O)c1ccc(OC)c([N+](=O)[O-])c1	-16
COc1ccccc1-n1cnc2cc(NC(C)=O)ccc21	-6
COc1ccccc1C/C(N)=N/OC(=O)c1ccccc1Br	-1
CCC1=NN2C(=N)/C(=C/c3ccc(-c4cc(Cl)ccc4Cl)o3)C(=O)N=C2S1	0
CCOc1ccc(CNc2cc([N+](=O)[O-])ccc2OC)cc1	-8
COc1ccc(CN2CCN(S(C)(=O)=O)CC2)c(OC)c1	-12
CCOc1ccc(C2Nc3ccc4ccccc4c3C3=C2C(=O)CC(C)(C)C3)cc1OC (stereo unspecified)	-13
O=C(O)CN1C(=O)/C(=C/c2c(Cl)cccc2Cl)SC1=S	-20
Cc1ccc([N+](=O)[O-])cc1-c1ccc(/C=C2/C(=O)NN(c3ccc(Cl)cc3)C2=O)o1	74*
O=C(COc1ccc(Cl)cc1Cl)NCCCOCC(=O)Oc1ccc(Cl)cc1Cl	104*
COc1ccc(C(=O)c2ccc(OC)c(N)c2)cc1N	5
SMILES	DUSP3 inh
COc1cc(/C=C2\C(=O)NN(c3ccc(Cl)c(Cl)c3)C2=O)c([N+](=O)[O-])cc1OC	7
CCOC(=O)C1=C(C)N(c2ccc(OCC)cc2)C(=O)/C1=C\c1ccco1	-14
CCN1C(=O)/C(=C\c2cc(Cl)c(OCc3ccccc3)c(OC)c2)SC1=S	3
CCC(C)N1C(=O)C(=O)N(C2CCCCC2)C1=O (stereo unspecified)	-7
Cc1ccc(NC(=O)CC2CCCCC2)cc1	6
Cc1ccccc1NC(=O)c1c(NC(=O)C(C)(C)C)sc2c1CCCC2	-2
COc1cccc(/C=C2/C(=O)NC(=O)N(c3ccc(C(C)C)cc3)C2=O)c1O	89*
O=C(/C=C/c1ccco1)NC(=S)NCc1ccccc1	75*
COc1ccc(CC2S/C(=N\N=C\c3ccc(C(C)C)cc3)NC2=O)cc1 (stereo unspecified)	-8
COC(=O)c1ccc(/C=N/NC(=O)CCC2C(=O)NN=C2C)cc1 (stereo unspecified)	1
CCOC(=O)C1=NNC2C(=O)N(c3ccccc3C)C(=O)C12 (stereo unspecified)	-5
CC1=NN(c2ccccc2)C(=O)C1C=C1C(=O)c2ccccc2C1=O (stereo unspecified)	-4
CCOc1cc(C2Nc3ccccc3C(=O)N2c2ccc(C)cc2)ccc1O (stereo unspecified)	7
COc1ccc2ccccc2c1/C=C1/C(=O)NC(=O)N(c2cccc(Br)c2)C1=O	101*
CC(C)COC(=O)c1ccc(NC(=O)c2cccs2)cc1	-13
CC1(C)CCC[C@@]2(C)C1CC[C@]1(C)OC(=O)C[C@H]21 (stereo partly specified)	-12
COc1cccc(/C=C2/N=C(c3ccc(NC(C)=O)cc3)OC2=O)c1	-1
CCOc1ccc(N2Cc3ccc(C(=O)NN)cc3C2)cc1	91*
CC(=O)c1c(C(=O)O)cccc1C(=O)O	-17
CC1=C(C)CC2C(=O)N(c3ccc(-c4ccc([N+](=O)[O-])cc4)cc3)C(=O)C2C1 (stereo unspecified)	-16
CCCOc1ccc(/C=N/N2CCN(Cc3ccccc3Cl)CC2)cc1	-26
O=C(NC(Cc1ccccc1)C(=O)Nc1ccccc1)OCc1ccccc1 (stereo unspecified)	4
COc1ccc(OC)c(NC(=O)CN(c2ccc(C(C)C)cc2)S(=O)(=O)c2ccccc2)c1	4
COc1cccc(NC(=O)COc2ccc(C(C)(C)C)cc2)c1	-20
Cc1ccc(-n2c(C)nc(N)c2C(=O)c2ccccc2)cc1	-8
SMILES	DUSP3 inh
Cc1ccc(/C(CCN(C)C)=N/O)cc1	-14
CC1=C(C#N)c2nc(N)c(C#N)c(C)c2/C1=C/c1ccc(-c2ccc(C(=O)O)c(Cl)c2)o1	92*
CCOc1cc(C2C(C(=O)OCC3CCCO3)=C(C)NC3=C2C(=O)CCC3)cc([N+](=O)[O-])c1O (stereo unspecified)	-12
O=C1C=C/C(=N\S(=O)(=O)c2ccc(Cl)c([N+](=O)[O-])c2)c2ccccc21	-5
CCN1C(=O)/C(=C\c2cccc(OS(=O)(=O)c3ccc(C)cc3)c2)SC1=S	-3
CCN(CC)S(=O)(=O)c1ccc(NC(=S)Nc2ccccc2)cc1	-7
CCOc1cc(/C=N/n2cnnc2)cc(Cl)c1OCCOc1cc(C)ccc1C(C)C	110*
COc1ccc(-c2cc(C(=O)Nc3nc4ccc(S(C)(=O)=O)cc4s3)c3ccccc3n2)cc1	-34
COC(=O)C1=C(C)NC(=O)CC1c1ccccc1C(F)(F)F (stereo unspecified)	-33
O=C1NC(=O)N(c2ccc(Cl)cc2)C(=O)/C1=C\c1ccc(-c2ccc([N+](=O)[O-])cc2)o1	-16
COc1cc(OC)cc(C(=O)Nc2sc3c(c2C(N)=O)CCC(C)C3)c1 (stereo unspecified)	25
CCOc1ccccc1NC(=O)CSCc1ccc(Cl)cc1Cl	-5
Cc1ccc(C)n1-c1ccc(C(=O)NN)c(Cl)c1	90*
COC(=O)c1c(N)sc2c1CCCCCC2	-13
COCc1cccc(N2C(=O)c3cccc([N+](=O)[O-])c3C2=O)c1	-12
O=C1C(Cl)=CC(=NS(=O)(=O)c2ccccc2)C=C1Br	72*
O=C(Nc1cccc2ccccc12)C1CC2CCC1C2 (stereo unspecified)	0
O=C(Nc1ccc([N+](=O)[O-])cc1)C1C2C3CCC(C3)C12 (stereo unspecified)	84*
CCOc1ccc(NC(=O)C2C3CCC(C3=C(C)C)C2C(=O)O)cc1 (stereo unspecified)	-4
C=CCSC1=C(C#N)C2(CCCCC2)C(C#N)C(=O)N1 (stereo unspecified)	0
COc1ccc(NC(=O)c2c(NC(=O)C(C)(C)C)sc3c2CCC(C)C3)cc1 (stereo unspecified)	-28
O=C(Nc1ccccc1)C1C2C3CCC(C3)C12 (stereo unspecified)	-5
COc1ccccc1OCCCN1CCCC1	-4
COC(=O)C1=C(C)NC2=C(C(=O)CCC2)C1c1ccc(I)cc1 (stereo unspecified)	-10
COc1ccc(O)c(/C=C2\SC(=S)N(Cc3ccccc3)C2=O)c1	-1
SMILES	DUSP3 inh
CCC(=O)N1c2ccc3ccccc3c2C2C=CCC2C1c1ccc(F)cc1 (stereo unspecified)	8
CC1=C(C(=O)OC(C)C)C(c2ccccc2Cl)CC(=O)N1 (stereo unspecified)	29
COc1ccc(CCNCc2ccc(Cl)cc2)cc1OC	-6
CN(C)c1ccc(N=C2Sc3ccc4ccccc4c3C2=O)cc1	-5
O=C1CC(c2ccccc2)CC2=C1C(c1coc3ccccc3c1=O)Nc1ccccc1N2 (stereo unspecified)	112*
Cc1cccc(C(=O)Nc2c(C(=O)N(C)C)cnn2-c2ccccc2)c1	70*
C1CCC(N2NC2C2NN2C2CCCCC2)CC1 (stereo unspecified)	-6
CCOc1ccc2nc(NC(=O)C(c3ccccc3)c3ccccc3)sc2c1	12
Cc1ccc(C)n1-c1cc(C(=O)O)ccc1Cl	83*
